FMDV RLuc: shows antiviral activity in FMDV Renilla assay; FMDV replicon cells, Renilla luciferase signal; Potency, µM (top dose mostly 57.5 µM), usual class: inhibitors; 120,000 tested, 0.32% active; AID 1745857; also: nearly all actives have a fitted effect of over 55% in size
FMDV FLuc: shows antiviral activity against foot and mouth disease virus | FMDV antiviral cell assay, firefly luciferase signal | Potency, µM (highest dose often 57.5 µM), actives largely listed as inhibitors | 120,000 tested, 0.23% active; also: nearly all actives have a fitted effect of over 60% in size
Hits are given with their value; [ ] = dose if it differs, or a comment. In the library only some 0.45% were active in any assay of this set; here they are far more common. Calls follow the shape of the full dose curve.

For Cc1nc(-c2ccc(C)c(N3CCN(C(=O)Nc4cccc(Cl)c4C)CC3)c2)no1 the results were FMDV RLuc inconclusive and FMDV FLuc 25µM.
Screening Cc1ccc2c(Cl)c(C(=O)Nc3ccc(S(=O)(=O)Nc4cc(C)nc(C)n4)cc3)sc2c1 returned FMDV RLuc inactive and FMDV FLuc inactive.
O=C(Nc1ccc(Cl)cc1)Nc1ccc(Cl)c(C(F)(F)F)c1 was read as FMDV RLuc 7.08µM and FMDV FLuc inconclusive.
Cc1ccc2oc(=O)cc(CN3CCN(CCO)CC3)c2c1 was read as FMDV RLuc inactive and FMDV FLuc inactive.
Screening CC(C)c1ccc(NC(=O)CSc2nc(=O)n(Cc3cccnc3)c3c2CCC3)cc1 returned FMDV RLuc 8.91µM and FMDV FLuc inconclusive.
`COCCOc1ccc(C(=O)/C=C/c2cc(OC)c(OC)c(OC)c2)cc1` gave FMDV RLuc 28.2µM and FMDV FLuc inconclusive.
Screening COc1ccc(-c2c(C)oc3cc(OS(=O)(=O)c4ccc(C)cc4)ccc3c2=O)cc1 returned FMDV RLuc 2.24µM and FMDV FLuc 3.16µM.
For CCC(CC)C(=O)Nc1ccc2oc(-c3ccc(OC)cc3)nc2c1 the results were FMDV RLuc inactive and FMDV FLuc inactive.
`COc1ccccc1NC(=O)c1ccc(-c2nc(COc3ccc(C)cc3)c(C)o2)cc1` gave FMDV RLuc 25.1µM and FMDV FLuc inconclusive.
`Nc1nccnc1C(=O)NCCC12CC3CC(CC(C3)C1)C2` gave FMDV RLuc inactive and FMDV FLuc inactive.
Screening O=C(NC1CC1)c1cccc(NC(=O)C2CC3CCC2C3)c1 (stereo not drawn) returned FMDV RLuc inactive and FMDV FLuc inactive.
N#Cc1ccc(NC(=O)COC(=O)c2nc(-c3ccccc3)n(-c3ccccc3)n2)cc1 was read as FMDV RLuc inactive and FMDV FLuc inactive.
`CC(=O)Nc1ccc(S(=O)(=O)N2CCCCCC2c2ccc(C)s2)cc1` (stereo not drawn) gave FMDV RLuc inactive and FMDV FLuc inactive.
`Cc1oc(-c2ccccc2)nc1CC(=O)NCC1(N(C)C)CCCCCC1` gave FMDV RLuc inactive and FMDV FLuc inactive.
For Cn1nc(CC(=O)NCc2ccc(F)cc2)c2ccccc2c1=O the results were FMDV RLuc inconclusive and FMDV FLuc inactive.
Screening Cc1ccc([N+](=O)[O-])[c]2c1[O][Hg]2 returned FMDV RLuc inconclusive and FMDV FLuc 2.8µM.
For CCN(CC)CCCN(C/C=C/c1ccccc1)C/C=C/c1ccccc1 the results were FMDV RLuc inactive[1.06 µM] and FMDV FLuc inactive.
Screening Cc1cccc(Cn2c(=O)n(-c3ccccc3C)c(=O)c3c2c2cc(C)ccc2n3C)c1 returned FMDV RLuc inactive and FMDV FLuc inactive.
For O=C(Nc1ccc(Cl)c(C(F)(F)F)c1)c1ccc(Cl)cc1Cl the results were FMDV RLuc inconclusive and FMDV FLuc inactive.
O=C(c1cc2c(s1)-c1ccc(Cl)cc1SC2)N1CCC(Cc2ccccc2)CC1 was read as FMDV RLuc inactive and FMDV FLuc inactive.
`O=S(=O)(Nc1nc2ccccc2nc1Nc1ccc(F)cc1)c1ccc(F)cc1` gave FMDV RLuc 3.55µM and FMDV FLuc 2.51µM.
COc1cccc(Nc2nc3ccccc3nc2NS(=O)(=O)c2cccc(Cl)c2)c1 was read as FMDV RLuc inactive and FMDV FLuc inconclusive.
Screening CCOC(=O)Cc1ccc(NC(=O)n2ncc3c(C)cccc32)cc1 returned FMDV RLuc inactive and FMDV FLuc inconclusive.
Screening O=C(O)c1cc(NCc2ccccc2OCc2ccccc2)ccc1N1CCOCC1 returned FMDV RLuc inactive and FMDV FLuc inactive.
`CC(=O)N1CCN(Cc2csc(-c3ccc(C(F)(F)F)cc3)n2)CC1` gave FMDV RLuc 12.6µM and FMDV FLuc 20µM.
Cc1ccc(NC(=O)N2CCN(c3cc(-c4noc(C)n4)ccc3C)CC2)c(C)c1 was read as FMDV RLuc inactive and FMDV FLuc inactive.
`COc1ccc(C(=O)Nc2ccc3nc(SCC(=O)N(C)c4ccccc4)sc3c2)cc1` gave FMDV RLuc 28µM and FMDV FLuc inconclusive.
`O=C(NCc1ccc(-c2nc3ccccc3s2)o1)c1ccc(F)cc1F` gave FMDV RLuc inactive and FMDV FLuc inactive.
CN(CCOc1ccc(Cl)cc1)Cc1cc(=O)oc2cc(O)c(Cl)cc12 was read as FMDV RLuc inactive and FMDV FLuc inactive.
CCOc1ccc(CN(CC)Cc2cc(=O)oc3ccc(OC)cc23)cc1 was read as FMDV RLuc 25.1µM and FMDV FLuc inconclusive.
Cc1ccccc1-n1c(/C=C/c2c(C)n(C)c3ccccc23)nc2ccccc2c1=O was read as FMDV RLuc inactive and FMDV FLuc inactive.
Cc1ccc(-c2ccc(O)cc2)cc1 was read as FMDV RLuc inactive and FMDV FLuc inactive.
For Cc1cccc(OCCCn2cnc3c2c(=O)n(C)c(=O)n3C)c1 the results were FMDV RLuc inactive and FMDV FLuc inactive.
Cc1nc2cc(-c3ccccc3)nn2c(C)c1CCC(=O)NCCc1ccccc1 was read as FMDV RLuc inactive and FMDV FLuc inconclusive.
For COc1ccc(-c2c(C)c3cc(OS(=O)(=O)c4ccc(C)cc4)ccc3oc2=O)cc1 the results were FMDV RLuc inconclusive and FMDV FLuc inactive.
`Cc1c(Cl)cccc1NC(=O)C1CCCc2ccccc21` (stereo not drawn) gave FMDV RLuc inactive[1.06 µM] and FMDV FLuc inactive.
COc1cccc(CNC(=O)c2nc(-c3ccccc3)oc2C)c1 was read as FMDV RLuc inactive and FMDV FLuc inactive.
Screening Cc1ccc2c(c1)c(/C=C/c1cc[n+](C)cc1)c(C)n2C returned FMDV RLuc 8.9µM and FMDV FLuc inconclusive.
`COc1ccc(C)cc1NS(=O)(=O)c1ccc(-c2cnc(C3CC3)o2)cc1` gave FMDV RLuc 16µM and FMDV FLuc 14µM.
Screening CC1=C(C#N)C(c2ccccc2C)C(C#N)=C(C)N1 returned FMDV RLuc inactive and FMDV FLuc inactive.
Cn1nc(CC(=O)Nc2ccc(F)cc2Cl)c2ccccc2c1=O was read as FMDV RLuc 7.08µM and FMDV FLuc inconclusive.
`Cc1cc(N2CCOCC2)nc(Nc2ccc(NC(=O)c3ccccc3)cc2)n1` gave FMDV RLuc inactive and FMDV FLuc inactive.
Screening Cn1c(=O)c2c(ncn2Cc2cccc(OCC(F)(F)F)c2)n(C)c1=O returned FMDV RLuc 4.47µM and FMDV FLuc 7.08µM.
`O=C(Nc1ccnn1Cc1cccs1)c1ccc(S(=O)(=O)N2CCCC2)cc1` gave FMDV RLuc inconclusive and FMDV FLuc 14µM.
`COc1ccc(-c2cc(C(F)(F)F)nc(S(C)(=O)=O)n2)cc1` gave FMDV RLuc inconclusive and FMDV FLuc inactive.
For Cc1cc(C)c2c(c1)C(=O)c1ccccc1-2 the results were FMDV RLuc inactive and FMDV FLuc inactive.
FC(F)(F)c1ccc(Cl)c(N/N=C/c2ccccc2Cl)c1 was read as FMDV RLuc inactive and FMDV FLuc inactive.
Screening O=C(NC12CC3CC(CC(C3)C1)C2)c1ccc(-c2nc3ccccc3s2)s1 returned FMDV RLuc inactive and FMDV FLuc 20µM.
Brc1cc2c(cc1Cn1nnc(-c3ccccc3)n1)OCO2 was read as FMDV RLuc inactive and FMDV FLuc inactive.
For O=C(Nc1cc(C(F)(F)F)ccc1Cl)C1=C(c2ccccc2)S(=O)(=O)CCO1 the results were FMDV RLuc inactive and FMDV FLuc inactive.
For Cc1ccc(NC(=O)CN(C)C(=O)C2CCN(c3ccc(C#N)cn3)CC2)cc1 the results were FMDV RLuc inactive and FMDV FLuc inactive.

Compound activity as filed in PubChem.
